Test results as given in ChEMBL document CHEMBL3988442, “University of Dundee, Small-Polar-MMV Screening Library” (2021).
Out of some 48,000 compounds screened, about 13,000 (27%) showed an effect of 50% or more. This is one part of the list.

The compounds below were run on Wolbachia pipientis (assay: Anti-Wolbachia Cell-Based Screen). Conditions: 5 µM.
Format: functional
Set-up: scale not given: in the data most compounds retested in dose-response had high values

Compound | Percent Effect
CC[C@H]1CN2CC[C@H]1C[C@@H]2CNC(=O)c1ccco1 | -12.57%
Cc1c(CN2CCCC(C(=O)c3ccccc3)C2)cc(C#N)n1C (configuration not stated) | -33.94%
CN1CCO[C@@H]2CN(C(=O)c3ccc4ncccc4c3)CC[C@@H]2C1.O=C(O)C(F)(F)F.O=C(O)C(F)(F)F | -8.044%
CC(C)CN1CCC2(COCc3cnc(-c4ccccc4)nc32)C1.O=C(O)C(F)(F)F (configuration not stated) | 105.5%
C[C@@H]1CN2C[C@H](O)CC2CN1Cc1ccncc1 (some centres not stated) | 148.8%
O=C(CCc1ccsc1)N1CCC(C(=O)O)(c2ccccc2)CC1 | 7.958%
CC(=O)N1C[C@H]2CCCC(N3CCN(c4ncccn4)CC3)[C@H]2C1.O=C(O)C(F)(F)F.O=C(O)C(F)(F)F (some centres not stated) | -9.605%
O=C(c1ccc(-n2ccnc2)nc1)N1CCN2CCCCC2C1 (configuration not stated) | -5.274%
CC1CN(CCc2ccncc2)CCO1 (configuration not stated) | 124.6%
COCCNc1nc2c(c(NCc3cnc(C)c(C)c3)n1)CCNCC2 | 2.827%
Cc1cc(CN2CC[C@H]3[C@H]2CCN3C)oc1C.O=C(O)C(F)(F)F.O=C(O)C(F)(F)F | 2.968%
COCCN1CCN(c2ccc(C)nn2)Cc2cccnc21.O=C(O)C(F)(F)F | -12.27%
Cc1cnc(N2CCC3(CC2)COCCN(C(C)C)C3)nc1.O=C(O)C(F)(F)F | 7.175%
Cc1ccc(CN2CCO[C@H]3[C@H](OCc4cccnc4)CC[C@@H]32)o1.O=C(O)C(F)(F)F.O=C(O)C(F)(F)F | 105.6%
COc1ncc(CN2CCC3(CCCN(CC4CCC4)C3)C2)cn1 (configuration not stated) | 83.26%
O=C(O)C(F)(F)F.O=C(O)C(F)(F)F.c1cnc(N2CCCC3(CCN(CC4CC4)C3)C2)nc1 (configuration not stated) | -2.531%
NCC1(c2cccc(C(F)(F)F)c2)CC1 | -45.72%
Cc1nccc([C@@H]2C[C@@H]3CCN(Cc4cccs4)C[C@H]3O2)n1 | 0.9996%
O=S(=O)(NC[C@H]1C[C@@H]2CCN1C[C@@H]2CN1CCOCC1)c1ccccc1 | -10.01%
COc1cccc(CC(C)NC(=O)NCCNC(C)=O)c1 (configuration not stated) | -2.176%
CC(=O)N1CCC2(CN(CC3CCCC3)C2)C1.O=C(O)C(F)(F)F | -16.93%
Cc1n[nH]c(C)c1CC(=O)N1CCN(C)C2(CCNC(=O)CC2)C1 (configuration not stated) | 2.016%

Compound | Percent Effect
CCC(CC)NCC(C)Oc1cccnc1 (configuration not stated) | 18.13%
CNC(=O)[C@@]12CCCN(c3ncccn3)[C@@H]1CN(C)C2.O=C(O)C(F)(F)F | -0.06284%
CNC(=O)[C@H]1C[C@@H]2CN(Cc3c(C)noc3C)C[C@@H]2N1C(C)=O.O=C(O)C(F)(F)F | -32.47%
c1csc(CN2CC[C@H]3C[C@H](c4ccncn4)O[C@@H]3C2)c1 | 13.32%
COc1ncccc1CN1C[C@H]2CCN(c3ncccn3)C[C@H]2C1.O=C(O)C(F)(F)F | 102%
COc1ccc(C(=O)N2CCOC3(CNCCOC3)C2)c(OC)n1 (configuration not stated) | -6.762%
CN1CCC2(Cc3ccccc3NC2=O)C1 (configuration not stated) | -15.76%
COCCN1CCN(Cc2ccncc2)[C@H]2CS(=O)(=O)C[C@H]21 | 0.5994%
O=C(O)C(F)(F)F.O=C(c1ccc[nH]1)N1CCC2(CCCN2Cc2cccnc2)CC1 | -12.51%
COc1ccc(Cl)cc1CC(=O)N1CCN(CC(C)O)CC1 (configuration not stated) | 112.2%
COc1cc(CNC(C)Cn2cccn2)cc(Cl)c1OC.Cl (configuration not stated) | 86.44%
COCCN1CCN(S(C)(=O)=O)Cc2ccc(C)nc21.O=C(O)C(F)(F)F | 1.772%
CN(c1ncccc1C#N)C1CCN(Cc2ccncc2)CC1 | -9.884%
CS(=O)(=O)NCc1cncc2c1CCN(CC1CCOC1)C2.Cl.Cl (configuration not stated) | -2.425%
Cl.O=C(N[C@H]1CN[C@H]2CCCO[C@H]21)c1ccno1 | -7.03%
Cc1noc(C)c1CN1C[C@@H]2CN(C(=O)c3cscn3)C[C@@H]2C1 | -4.527%
O=C1CO[C@H]2CN(Cc3cccnc3)C[C@H]2N1 | 0.8904%
Cc1csc([C@@H]2C[C@@H]3CCN(Cc4cc(C)on4)C[C@H]3O2)n1 | 98.39%
Cc1ccc(S(=O)(=O)N2C[C@@H]3CCN[C@@H]3C2)cc1 | -12.06%
CN(C)C(=O)CN1CCC2(CCCN(Cc3cccnc3)C2)C1=O.O=C(O)C(F)(F)F.O=C(O)C(F)(F)F (configuration not stated) | -8.484%
O=C(NC1CCC1)[C@@H]1C[C@@H]2CCN(Cc3ccncc3)C[C@H]2O1.O=C(O)C(F)(F)F.O=C(O)C(F)(F)F | -10.63%
Cc1cc(N(C)C)nc(N2CCCC2c2cccnc2)n1 (configuration not stated) | 6.252%

Compound | Percent Effect
CS(=O)(=O)NC1CC2(CCN(CCF)CC2)Oc2ccccc21.O=C(O)C(F)(F)F (configuration not stated) | 90.28%
O=C(CC1CC1)N[C@@H]1CN(Cc2ccncc2)C[C@@H]2CCCO[C@@H]21.O=C(O)C(F)(F)F.O=C(O)C(F)(F)F | -9.965%
CC(NC(=O)CN1CCCC1=O)c1ccc(Cl)s1 (configuration not stated) | -9.497%
O=C(C1CCC1)N1CC[C@]2(O)CCN(Cc3ncccn3)C[C@@H]2C1 | 9.794%
CCOc1ccc(-c2cc(CCN)ccc2OC)cc1 | 7.711%
O=C(O)C(F)(F)F.O=C(O)C(F)(F)F.c1ccc(OCC2C[C@@H]3[C@@H](C2)OCCN3Cc2ccoc2)nc1 (some centres not stated) | 92.52%
OC[C@@H]1CN2CCN(c3ccccn3)C[C@@H]2[C@H]1c1ccccc1 | 91.03%
Cc1ncsc1CN1C[C@@H]2CN(Cc3cccnc3)CCO[C@@H]2C1 | -8.283%
CC[C@H](C)[C@@H](CO)NC(C)Cc1ccc(C)cc1 (some centres not stated) | 96.84%
CCn1ccnc1CN1CCCN(C(=O)Cc2ccc(C)nc2)CC1 | -2.19%
CCN1CCC2(CCC1=O)CN(c1ccnc(SC)n1)CCN2C (configuration not stated) | -2.766%
CC(C)N1CCC(N(C)c2ccnc(N(C)C)n2)CC1 | 15.64%
COCCN1CCCC12CCN(Cc1cccnc1OC)CC2.O=C(O)C(F)(F)F.O=C(O)C(F)(F)F | -1.646%
O=C(C1CCOCC1)N1C[C@H]2CC[C@@H]1CN(Cc1ccncc1)C2 | 9.375%
O=C(O)C(F)(F)F.c1ccc(NC[C@@H]2CCC[C@@H]3CN(Cc4cc[nH]n4)C[C@@H]32)nc1 | -6.028%
O=C(O)C(F)(F)F.O=C(O)C(F)(F)F.c1cnc(N2CC[C@@H]3CN(Cc4ccncc4)CCO[C@@H]3C2)nc1 | -13.84%
O=C(CC1CC1)N[C@@H]1CN(Cc2ccccn2)C[C@@H]2CCCO[C@@H]21.O=C(O)C(F)(F)F.O=C(O)C(F)(F)F | -3.839%
Cn1cc(CN2C[C@H]3CCC[C@@]3(COc3ccccn3)C2)cn1.O=C(O)C(F)(F)F.O=C(O)C(F)(F)F | 101.4%
c1cc(NC2CC3(CCN(Cc4cscn4)C3)C2)ncn1 (configuration not stated) | 101.6%
Cc1noc([C@H]2C[C@H]3OCC[C@H]3N(Cc3ccncc3)C2)n1 | 9.305%
CCCN1CC2(CCN(c3ncc(F)cn3)CC2)CC1C(=O)O (configuration not stated) | 2.005%
c1cnc(Nc2ccc(C3CCCCN3)cn2)cn1 (configuration not stated) | 123.5%

Compound | Percent Effect
O=C(N1CCCC1)N1C[C@@H]2CCNC[C@@H]21 | -24.15%
CN1CCN(S(=O)(=O)c2cccc(F)c2)Cc2cccnc21.O=C(O)C(F)(F)F | 100.3%
COc1ncccc1CN1CC[C@H]2O[C@H](c3nnc(C)o3)CC[C@H]21 | -0.9405%
COc1ccc(CN2C[C@H]3CCC[C@@H](CN(C)C4CC4)[C@H]3C2)cn1.O=C(O)C(F)(F)F.O=C(O)C(F)(F)F | 14.86%
O=C(CC1CC1)N[C@@H]1CN(Cc2cccnc2)C[C@@H]2CCCO[C@@H]21.O=C(O)C(F)(F)F.O=C(O)C(F)(F)F | -3.357%
CN(C)c1nccc(N2CCO[C@H]3CN(Cc4ccco4)C[C@H]32)n1 | 68.55%
Cc1nnc([C@@H]2CC[C@@H]3[C@@H](CCN3Cc3ccccn3)O2)o1.O=C(O)C(F)(F)F.O=C(O)C(F)(F)F | -6.583%
OC[C@H]1CN2CCN(c3ccccn3)C[C@@H]2[C@@H]1c1ccccc1 | 97.55%
CC(C)c1cc(CN2CCNCC2)no1 | 116.8%
Cc1noc(C)c1CN1C[C@@H]2C[C@@H](C)O[C@@H]2C1.O=C(O)C(F)(F)F | 94.5%
Cl.O=C(Cc1ccc(F)cc1)N1CCN(CC(O)C2CC2)CC1 (configuration not stated) | -12.59%
Cc1noc(C)c1CN1C(=O)[C@H]2CC[C@@H]1CN(Cc1ncc[nH]1)C2 | -9.267%
Cc1ccc2c(n1)N(C)CCN(CCN1CCCC1)C2.O=C(O)C(F)(F)F.O=C(O)C(F)(F)F.O=C(O)C(F)(F)F | 31.59%
CC(=O)N1C[C@H]2CNC[C@@]2(C(=O)NCCNc2ccncc2C)C1 | -5.626%
NC(=O)CN1CCCCC1c1ccc(-n2ccnc2)nc1 (configuration not stated) | 114.9%
CN(C)Cc1cncc2c1CCN(C1CCOCC1)C2.Cl.Cl.Cl | 89.69%
COc1cc(C2SCC(=O)Nc3ccsc32)cc(OC)c1O (configuration not stated) | -0.1259%
COc1cccc2c(=O)n(C3CCNCC3)cnc12 | 0.1861%
N#CC1(c2ccccc2)CCN(C(=O)CN2C(=O)CCNC2=O)CC1 | -11.36%
CC(C)NC(=O)[C@@H]1C[C@H]2NCC[C@H]2O1.Cl | 109.5%
COCc1cn(C[C@H]2CC3CCN2C[C@@H]3C(=O)Nc2ccccc2)nn1 (some centres not stated) | -0.5907%
